Assay [1] can be described thus: qHTS assay to identify small molecule antagonists of the retinoid acid receptor (RAR) signaling pathway - cell viability counter screen (AID 1159551). Note: nearly all actives have a fitted effect of over 35% in size. The gist of the method:
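Following overnight attachment, C3RL4 reporter cells received DMSO-dissolved compounds and then retinol (1 uM final). Six hours later at 37 C, ATP content was measured by CellTiter-Glo luminescence.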
For orientation: Quantitative high-throughput screening tests each substance at several concentrations.

Assay [2] can be described thus: qHTS assay to identify small molecule antagonists of the retinoic acid receptor (RAR) signaling pathway (AID 1159552; note: nearly all actives have a fitted effect of over 50% in size). The gist of the method:
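Quantitative HTS in C3RL4 RARE-luciferase reporter cells. Compounds were added with 1 uM (final) retinol; luminescence was read after 6 hr.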

A short description of assay [3]: qHTS assay to identify small molecule agonists of the retinoic acid receptor (RAR) signaling pathway (AID 1159553). The method in brief: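 Cell line C3RL4, RARE luciferase reporter. Treatment: compounds in DMSO, 6 hr, 37 C, 5% CO2, after overnight plating. Detection: luminescence, 30 min RT after reagent.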
The nature of assay [4]: qHTS assay to identify small molecule antagonists of the estrogen related receptor (ERR) signaling pathway from Tox21 library - cell viability counter screen (AID 1224834). Note: nearly all actives have a fitted effect of over 30% in size. The gist of the method: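 Viability readout (CellTiter-Fluor fluorescence, 30 min at 37 C) multiplexed with the ERR assay; cells treated 17.5 h at 37 C with compounds delivered in DMSO.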
For assay [5], the target named is Luciferin 4-monooxygenase (Photinus pyralis) (UniProt P08659). The experiment in a line: qHTS assay to identify small molecule inhibitors of firefly luciferase (AID 1224835). For activity change, negative = inhibition: series mostly up to about 120 µM. Note: nearly all actives have a fitted effect of over 25% in size. Note: potency is the fitted concentration of half-maximal effect. The method in brief: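 Biochemical qHTS: compounds run as interplate titrations against purified firefly enzyme, with D-luciferin and ATP each at its KM concentration. Light output recorded by CCD imaging.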
Chain of Luciferin 4-monooxygenase (Photinus pyralis) (P08659 whole entry, looked up): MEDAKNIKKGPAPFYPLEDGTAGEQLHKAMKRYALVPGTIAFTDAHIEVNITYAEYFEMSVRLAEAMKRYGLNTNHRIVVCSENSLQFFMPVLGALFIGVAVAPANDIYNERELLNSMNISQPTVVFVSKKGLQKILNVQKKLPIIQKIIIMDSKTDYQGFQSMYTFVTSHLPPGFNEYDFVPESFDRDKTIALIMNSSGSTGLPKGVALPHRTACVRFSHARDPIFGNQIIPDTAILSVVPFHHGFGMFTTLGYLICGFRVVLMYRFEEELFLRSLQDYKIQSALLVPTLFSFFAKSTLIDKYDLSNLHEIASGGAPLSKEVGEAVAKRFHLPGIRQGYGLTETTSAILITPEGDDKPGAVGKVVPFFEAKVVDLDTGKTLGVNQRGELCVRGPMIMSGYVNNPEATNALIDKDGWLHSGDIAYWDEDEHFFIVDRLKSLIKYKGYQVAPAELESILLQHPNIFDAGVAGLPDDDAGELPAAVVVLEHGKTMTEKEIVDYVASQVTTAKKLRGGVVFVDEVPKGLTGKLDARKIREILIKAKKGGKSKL

A short description of assay [6]: qHTS assay to identify small molecule agonists of the constitutive androstane receptor (CAR) signaling pathway - cell viability counter screen (AID 1224836). Note: series mostly up to about 92 µM; nearly all actives have a fitted effect of over 45% in size. The gist of the method:
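Counter screen multiplexed with the CAR reporter readout: HepG2 cells co-transfected with hCAR and the CYP2B6-2.2kb construct receive a 15-concentration compound series and 0.75 uM PK11195 (final), then CellTiter-Fluor fluorescence is read after 23 h.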

The nature of assay [7]: qHTS assay to identify small molecule antagonists of the constitutive androstane receptor (CAR) signaling pathway - cell viability counter screen (AID 1224837). Note: series mostly up to about 92 µM; nearly all actives have a fitted effect of over 45% in size. The method in brief:
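Fluorescence from CellTiter-Fluor served as the viability signal. Human hepatoma HepG2 cells stably bearing hCAR and CYP2B6-2.2kb received compound plus CITCO (50 nM final) for 23 hr.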

For assay [8], the target named is Nuclear receptor subfamily 1 group I member 3 (Homo sapiens) (UniProt Q14994). The experiment in a line: qHTS assay to identify small molecule antagonists of the constitutive androstane receptor (CAR) signaling pathway (AID 1224838).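 Note: HepG2 cells stably expressing hCAR with CYP2B6 luciferase reporter stimulated by CITCO; nearly all actives have a fitted effect of over 40% in size.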 The method in brief: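 Quantitative HTS in double-stable HepG2-CYP2B6-hCAR cells. After 4 h plating, cells get compound (15 concentrations) and CITCO at 50 nM final, incubate 24 h at 37 C, then ONE-Glo luminescence is read.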
Chain of Nuclear receptor subfamily 1 group I member 3 (Homo sapiens) (Q14994 whole entry, looked up): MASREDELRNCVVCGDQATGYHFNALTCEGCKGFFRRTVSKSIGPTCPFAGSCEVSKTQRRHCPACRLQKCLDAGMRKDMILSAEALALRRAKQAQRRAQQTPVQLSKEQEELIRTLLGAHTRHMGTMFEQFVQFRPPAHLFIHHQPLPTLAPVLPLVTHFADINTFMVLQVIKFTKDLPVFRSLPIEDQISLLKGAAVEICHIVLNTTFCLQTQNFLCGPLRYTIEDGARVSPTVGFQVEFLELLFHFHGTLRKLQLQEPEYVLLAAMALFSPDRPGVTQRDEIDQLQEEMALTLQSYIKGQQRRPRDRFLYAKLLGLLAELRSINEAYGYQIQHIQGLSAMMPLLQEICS

The target is the same in assay [9]. Put plainly: qHTS assay to identify small molecule agonists of the constitutive androstane receptor (CAR) signaling pathway (AID 1224839). Note: series mostly up to about 92 µM; nearly all actives have a fitted effect of over 15% in size. The method in brief:
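A 15-concentration quantitative screen uses HepG2 cells co-transfected stably with human CAR and CYP2B6-2.2kb reporter. Treatment lasts 24 h with 0.75 uM PK11195 final present; ONE-Glo luminescence is the signal.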

Assay [10] is described as follows: qHTS assay to identify small molecule antagonists of the estrogen related receptor signaling pathway with the pleiotropic PPARgamma coactivator (PGC) from Tox21 10K library - cell viability counter screen (AID 1224840; active = well fitted cell-killing curve with a large enough effect in the repeat runs, not every such curve was filed as active; note: nearly all actives have a fitted effect of over 40% in size). The gist of the method: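 Compounds in DMSO, alongside positive and negative controls, were pinned onto PGC/ERR cells (2,000 per well). Exposure lasted 17.5 hours at 37 C, followed by a 30-minute CellTiter-Fluor incubation and fluorescence reading.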

The target of assay [11] is Thyrotropin receptor (Homo sapiens) (UniProt P16473). Put plainly: qHTS assay to identify small molecule agonists of the thyroid stimulating hormone receptor (TSHR) signaling pathway (AID 1224843; calls by dose curve; note: nearly all actives have a fitted effect of over 45% in size). The gist of the method: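 TSHR-HEK293 cells in agonist mode, 30 min room-temperature step, then cAMP measured by competitive HTRF (cAMP-d2 with anti-cAMP cryptate) after 1 h at room temperature. Tested at 15 concentrations in triplicate.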
Chain of Thyrotropin receptor (Homo sapiens) (P16473 whole entry, looked up): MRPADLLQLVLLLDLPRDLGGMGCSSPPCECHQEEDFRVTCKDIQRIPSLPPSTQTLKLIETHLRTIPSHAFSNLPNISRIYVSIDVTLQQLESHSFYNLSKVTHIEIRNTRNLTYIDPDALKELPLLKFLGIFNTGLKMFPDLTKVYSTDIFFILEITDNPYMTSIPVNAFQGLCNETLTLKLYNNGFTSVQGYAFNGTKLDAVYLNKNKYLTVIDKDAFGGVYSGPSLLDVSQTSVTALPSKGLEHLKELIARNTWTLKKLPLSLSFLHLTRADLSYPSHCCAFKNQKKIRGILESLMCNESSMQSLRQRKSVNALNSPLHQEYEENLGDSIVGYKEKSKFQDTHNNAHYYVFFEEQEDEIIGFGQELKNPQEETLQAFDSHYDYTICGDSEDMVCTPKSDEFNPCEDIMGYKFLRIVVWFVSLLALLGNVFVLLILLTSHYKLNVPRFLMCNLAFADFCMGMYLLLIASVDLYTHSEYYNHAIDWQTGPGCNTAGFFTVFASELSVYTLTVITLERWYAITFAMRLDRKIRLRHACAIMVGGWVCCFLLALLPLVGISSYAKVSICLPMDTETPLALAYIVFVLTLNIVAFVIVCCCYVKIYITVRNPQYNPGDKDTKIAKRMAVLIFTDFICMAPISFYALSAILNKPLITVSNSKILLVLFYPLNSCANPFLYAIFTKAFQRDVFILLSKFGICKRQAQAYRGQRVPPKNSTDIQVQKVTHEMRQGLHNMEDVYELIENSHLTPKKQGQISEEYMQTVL

A short description of assay [12]: qHTS assay to identify small molecule agonists of the hypoxia (HIF-1) signaling pathway - cell viability counter screen (AID 1224844; calls by dose curve; note: nearly all actives have a fitted effect of over 50% in size). The method in brief:
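Luminescent ATP content (CellTiter-Glo, 30 min, room temperature) served as the viability measure in HRE-bla ME-180 cells exposed to compounds for 17 hrs in low-serum medium (0.5% dialyzed FBS).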

Assay [13] is described as follows: qHTS assay to identify small molecule agonists of H2AX (AID 1224845; active = well fitted activation curve with a large enough effect in the signal ratio in the repeat runs, not every such curve was filed as active; the % refers to the signal ratio). The method in brief: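 Wild-type CHO-K1 cells, plated overnight, exposed 3hr at 37C to 15 concentrations (0.76% DMSO final). Lysed, then HTRF anti-pH2AX (S139) cryptate and anti-H2AX-d2 antibodies, 24 hr room temperature; 665/620 nm emission read.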
Assay [14] in a line: qHTS assay to identify small molecule agonists of the hypoxia (HIF-1) signaling pathway (AID 1224846; active = well fitted activation curve with a large enough effect in the signal ratio in the repeat runs, not every such curve was filed as active; the % refers to the signal ratio). The gist of the method: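 Measured by blue/green FRET after loading CCF4-AM: beta-lactamase expressed from a hypoxia response element in ME-180 cells. Test agents were delivered in DMSO and left 17 hrs; cells had been plated 5 hrs earlier in low-serum (0.5% dialyzed FBS) medium.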

Assay [15] can be described thus: qHTS assay to identify small molecule agonists of H2AX - cell viability counter screen (AID 1224847; calls by dose curve; note: top concentration of the series differs between compounds; nearly all actives have a fitted effect of over 30% in size). The method in brief:
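We seed wild-type CHO-K1 cells overnight, treat them for 3 hr at 37C with compounds in 15-concentration series, and quantify remaining viability by CellTiter-Glo luminescence.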

The nature of assay [16]: qHTS RealTime-Glo MT Cell Viability Assay in HepG2 cells - 24 hour (AID 1224867). Note: nearly all actives have a fitted effect of over 50% in size. The gist of the method: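 HepG2 suspension premixed with RealTime-Glo reagents is plated at 600 cells per well and left 5 h at 37 C/5% CO2. Compounds in DMSO then go in, and bioluminescence reflecting viable cell number is recorded over 40 h.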

Records with an inconclusive call do not appear. A number with no mark means an inactive call. Active and inactive are the calls of the source. Unless noted, calls come from the whole dose curve; as a rule, active = well fitted curve in the direction sought with a large enough effect in the repeat runs; inconclusive = weak or mixed curves; inactive = no such curve, though single readings can be large; an effect the other way counts as inactive or inconclusive.
% is set by controls: 0 for no effect and ±100 for the full control effect.

Take `COc1cc(C(=O)NC2CCCNC2)cc(OC)c1OC` (stereo not drawn): the compound was classed as inactive in assay [1], in [2], in [4], in assay [6], in assay [7] and in [8]. Further, the compound was classed as inactive in [10], in assay [12] and in assay [13]. The Potency entry in assay [3], in [5], in [9] and in [11] was “inactive” throughout.

With `CNC(C)=O`, the result in [1], in [2], in assay [4], in assay [6], in assay [7] and in assay [8] was inactive. The result in assay [10], in assay [12], in [13], in [14], in assay [15] and in assay [16] was inactive. Besides, the Potency result in [3], in assay [5], in assay [9] and in [11] was “inactive” each time.

Take `C/C=C/C(=O)CCCC`: the compound was called inactive in [1], in [2], in [4], in assay [6], in assay [7] and in [8]. The outcome in assay [10], in assay [13], in assay [14] and in assay [16] was inactive. Besides, the Potency result in [3], in assay [5], in [9] and in [11] was “inactive” in each case.

In the case of `CN(C)CCCN(C)C`, the activity change, negative = cytotoxicity in [1] is -1.41% [at 8.39 µM]; in assay [7] it was 1.66% [at 8.39 µM]; in [12], 11.5% [at 6.97 µM]; in assay [15], 0.19% [at 14 µM]; in assay [16], 0.293% [at 6.97 µM]. The activity, negative = inhibition is 0.227% [at 8.39 µM] in assay [2] and -1.01% [at 8.39 µM] in assay [8]. The values for the activation in [3], in [9] and in [11] were 0.0534% [at 8.36 µM], -0.471% [at 8.39 µM] and -10.3% [at 8.39 µM], respectively. In addition, the viability change, negative = cytotoxic in assay [4] is 0.808% [at 8.39 µM]; in [6], -1.97% [at 8.39 µM]; in assay [10], 4.04% [at 8.39 µM]. The activity change, negative = inhibition in [5] is 2.53% [at 10.5 µM]. Besides, the activation (H2AX phosphorylation) in assay [13] was 0.536% [at 14 µM].

Turning to `CCN(CC)CC`, the compound was called inactive in assay [1], in assay [2], in assay [4], in [6], in assay [7] and in assay [8]. Moreover, the result in [10], in [12], in [13], in assay [14] and in assay [16] was inactive. The Potency entry in assay [3], in assay [5], in [9] and in [11] was “inactive” throughout.

On to `Cc1ccccc1C#N`, for which the call in [1], in assay [2], in assay [4], in assay [6], in assay [7] and in assay [8] was inactive. For the same compound, the compound was classed as inactive in assay [10], in assay [12], in assay [13], in assay [14] and in assay [16]. The Potency entry in assay [3], in [5], in assay [9] and in assay [11] was “inactive” throughout.

On to `CCCCC(O)/C=C(C)/C=C/C=C/C(=O)N1CCCC1=O` (stereo not drawn), for which the compound was called inactive in [1], in assay [2], in assay [4], in [6], in [7] and in assay [8]. The result in assay [10], in [13], in assay [14], in assay [15] and in assay [16] was inactive. The Potency entry in assay [3], in assay [5], in assay [9] and in assay [11] was “inactive” throughout.

For the compound `O=C(O)COc1ccc2ccccc2c1`, the outcome in [1], in [2], in [4], in [6], in assay [7] and in assay [8] was inactive. In addition, the result in assay [10], in assay [12], in assay [13], in assay [14], in assay [15] and in [16] was inactive. Also, the Potency entry in assay [3] and in assay [9] was “inactive” in each case. Further, the Potency in assay [5] is 39.9 µM (active).

Regarding `Cc1ccc2ccccc2n1`, the outcome in assay [1], in assay [2], in assay [4], in assay [6], in assay [7] and in assay [8] was inactive. The call in [10], in assay [13], in assay [14], in [15] and in assay [16] was inactive. Besides, the Potency entry in [3], in [5], in assay [9] and in assay [11] was “inactive” throughout.

The record behind these values is PubChem BioAssay (Tox21).
